Reference: PubChem BioAssay AID504467 (National Center for Advancing Translational Sciences (NCATS), 2011)
Hit rate of the full screen: of about 330,000 compounds, about 7,700 (2.3%) were called active. Where a call stands in place of a potency, no number is given. Not shown: some 26% with an inconclusive outcome. This is one part of a sample in which actives are shown more often than they occur. The call rests on the fitted dose curve; in most records, active means well fitted inhibition curve with a large enough effect; inconclusive means small, poorly fitted or top-dose-only effect, or effect the other way; inactive means flat fitted curve, though single readings scatter.

Experiment: qHTS screen for small molecules that inhibit ELG1-dependent DNA repair in human embryonic kidney (HEK293T) cells expressing luciferase-tagged ELG1; further: nearly all actives have a fitted effect of over 55% in size
Settings: HEK293T ELG1-luciferase reporter, luminescence, 16 h, DNA damage induced by 5-fluorouridine; series mostly up to 46.1 µM
Method in brief: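 In this reporter screen, reduction of luminescence relative to DMSO vehicle indicated activity. Compounds and 5-fluorouridine were added together to 2,000 cells per well, incubated for 16 hr at 37 °C, then developed with ONE-Glo.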
Potency means the concentration at half of the fitted maximal effect.

SMILES | Potency
CC1(c2ccccc2)NC(=O)N(CC(=O)N2CC(=O)Nc3ccccc32)C1=O (stereo not drawn) | inactive
Cc1nc(NC(=O)c2cccc(Cl)c2)sc1-c1csc(Nc2cccc(Cl)c2)n1 | inactive
Cc1cc2oc(=O)cc(CN3CCN(Cc4ccccc4)CC3)c2cc1C | inactive
O=C(COc1ccc(Br)cc1F)NCC1(N2CCCCC2)CCCCC1 | inactive
COc1ccccc1N1CCN(C(=O)c2ccc(NC3=NC4CS(=O)(=O)CC4S3)cc2)CC1 (stereo not drawn) | inactive
COc1ccccc1C(=O)NCCn1cc(SCC(=O)NCc2ccco2)c2ccccc21 | 25.9 µM (active)
C[C@H]1COC(=O)[C@H](CC(=O)OC(C)(C)C)C/C=C\C[C@@H](CC(=O)N[C@H](CO)Cc2ccccc2)C(=O)N1 | inactive
O=C(c1ccc(Cl)c(Cl)c1)N1CCCC1 | inactive
O=C(CSc1ccc2nnc(-c3ccccc3)n2n1)N1CCCc2ccccc21 | 25.9 µM (active)
Cc1nn(CC(=O)N2CCCCC2)c(=O)c2nn(-c3ccccc3)c(C)c12 | inactive
O=C(NCc1ccncc1)c1cccc(NS(=O)(=O)c2ccc(F)c(F)c2)c1 | inactive
Cc1ccc(NC(=O)c2ccc(Cl)nc2)cc1S(=O)(=O)N1CCOCC1 | 23.1 µM (active)
CC1=C/C(=N\S(=O)(=O)c2ccccc2)C(C(C)C)=CC1=O | inactive
CN(CC(=O)Nc1ccc(F)cc1)C(=O)c1ccc(-c2ccc(Cl)cc2)o1 | inactive
COc1ccc(NC(=O)CCS(=O)(=O)c2cc3c(cc2Cl)NC(=O)CO3)cc1OC | inactive
O=C(CN1CCN(S(=O)(=O)/C=C/c2ccccc2)CC1)Nc1ccc(N2CCOCC2)cc1 | inactive
C=CCn1c(SCc2cc(C(=O)OC)c(C)o2)nnc1-c1ccncc1 | inactive
CC(Sc1ccccc1F)C(=O)Nc1cccc(S(=O)(=O)N2CCOCC2)c1 (stereo not drawn) | inactive
Cc1ccc2c(c1)c1ncn(Cc3ccc(F)cc3)c(=O)c1n2C | inactive
Cc1ccc(C(CC(=O)O)NC(=O)c2ccc(S(=O)(=O)N3CCCC3)cc2)cc1 (stereo not drawn) | inactive
CCN(CC)S(=O)(=O)c1ccc2[nH]cc(C(=O)NCCc3ccccc3)c(=O)c2c1 | 5.8 µM (active)

SMILES | Potency
O=C(CSc1nc2ccc(Nc3nc(N4CCOCC4)nc(N4CCOCC4)n3)cc2s1)NCc1ccco1 | 2.59 µM (active)
COc1ccccc1Oc1nc(-c2cccnc2)nc2ccccc12 | inactive
CNC(=O)c1ccsc1NC(=O)c1ccc(S(=O)(=O)N2CCc3ccccc32)cc1 | 18.4 µM (active)
CCCCCc1c(C)nc(N2CCN(Cc3ccc4c(c3)OCO4)CC2)[nH]c1=O | inactive
CCc1ccc2[nH]c(=O)c(Cc3ccccc3)c(O)c2c1 | inactive
CC(OC(=O)/C=C/c1ccccc1)C(=O)Nc1ccc(C(N)=O)cc1 (stereo not drawn) | inactive
Cc1ccccc1C(=O)N1CCN(c2ccc(NC(=O)c3cccs3)cc2)CC1 | 9.2 µM (active)
COc1cccc2cc(C(=O)NCc3ccc(C)cc3)c(=N)oc12 | inactive
CC(=O)Oc1ccc2c(=O)oc(-c3ccc([N+](=O)[O-])cc3)nc2c1 | inactive
C=CCn1cc(C(=O)NCc2ccc(Cl)cc2)c(=O)c2cc(S(=O)(=O)N(CC)CC)ccc21 | 8.2 µM (active)
CC1(C)Cc2c(sc(NC(=O)C(=O)NCC3CCCO3)c2C(=O)O)CO1 (stereo not drawn) | inactive
C=CC[C@@H](CC(=O)N[C@@H](CO)Cc1ccccc1)C(=O)N[C@H](COC(=O)[C@H](CC=C)CC(=O)OC(C)(C)C)Cc1ccccc1 | inactive
COCCN(CCOC)c1nc(N)c2c(N)nc3c(c2c1C#N)CC(=O)N3Cc1ccc(Cl)cc1 | 5.17 µM (active)
CC(Oc1ccc2c(-c3ccccc3)cc(=O)oc2c1)C(=O)NC(Cc1c[nH]c2ccccc12)C(=O)O (stereo not drawn) | inactive
CCn1c(SCC(=O)NNC(=O)c2ccc(OC)cc2)nnc1C(C)C | inactive
O=C1C(Cc2ccc(O)cc2)NC(=S)N1Cc1ccccc1 (stereo not drawn) | inactive
Cc1cc(C)c(S(=O)(=O)N2CCC(C(=O)OCc3c(C)noc3C)CC2)c(C)c1 | inactive
CCCCN(CCCC)CCCNC(=O)CN1C(=O)COc2ccc(S(=O)(=O)N3CCC(C)CC3)cc21 | inactive
Cc1ccccc1NC(=O)NCC1CCN(Cc2cccc(Cl)c2)CC1 | inactive
CC(C)c1nc(N2CCOCC2)c(C#N)c2c1COC(C)(C)C2 | inactive
FC(F)(F)c1ccc2c3n(nc2c1)CCN=C3c1ccc(Cl)cc1 | inactive

SMILES | Potency
COCCNc1nc(N)c([N+](=O)[O-])c(N2CCCCCC2)n1 | inactive
CCOC(=O)c1cccc(NC(=O)C2CCN(c3ncnc4c3nc3n4CCCCC3)CC2)c1 | 0.461 µM (active)
CCCn1c(C2CCCN2c2nc(-c3ccc(OC)cc3)cs2)nc2ccccc21 (stereo not drawn) | inactive
O=C(CCCC(=O)N1CCN(c2cccc(Cl)c2)CC1)c1ccccc1 | inactive
Cc1ccc(OCC(=O)Nc2ccc(N3CCN(C(=O)c4ccco4)CC3)cc2)c(C)c1 | 10.3 µM (active)
COc1ccc(NC(=O)N2CCCC(c3nc(-c4ccc(F)cc4)no3)C2)cc1 (stereo not drawn) | inactive
O=C(Cc1cc(=O)[nH][nH]1)N/N=C/c1ccccc1[N+](=O)[O-] | inactive
COc1ccccc1C(=O)OCC(=O)Nc1cccc(S(=O)(=O)NC2=NCCCCC2)c1 | inactive
COc1cc(OC)cc(-c2nnc(SCC(=O)Nc3ccc(C(=O)O)cc3)s2)c1 | inactive
CCCn1nc(C(=O)NNC(=O)CCOc2ccccc2OCC)c2ccccc2c1=O | inactive
O=C(c1ccc(Cl)c(S(=O)(=O)N2CCCCC2)c1)N1CCCCCC1 | inactive
CCOc1ccc(NS(=O)(=O)c2ccc(C(=O)NC3CCN(Cc4ccccc4)CC3)cc2)cc1 | inactive
COc1ccc(NC(=O)C2CCCN(S(=O)(=O)c3cccc4cccnc34)C2)cc1OC (stereo not drawn) | 20.6 µM (active)
COc1cc(-c2n[nH]c(=S)n2Cc2ccccc2)cc(OC)c1OC | inactive
CCOC(=O)N1CCN(C(=O)c2ccc(S(=O)(=O)Nc3cccc(C(F)(F)F)c3)cc2)CC1 | inactive
COc1ccc(Cl)cc1NC(=O)CN(C)C(=O)c1ccc2n[nH]nc2c1 | inactive
C#CCOCCOCCOCCNc1nc(N2CCN(C(=O)[C@H](CCCN=C(N)N)n3cc(C(N)[C@@H](C)CC)nn3)CC2)nc(N2CCN(C(=O)[C@H](CO)n3cc([C@@H](N)C(C)C)nn3)CC2)n1 (stereo partly drawn) | inactive
CCC(C)[C@H](NC(=O)N1CCn2c1nc1ccccc12)C(=O)NCc1ccc(OC)cc1 (stereo partly drawn) | inactive
Cc1ccccc1NC(=O)CSC1=NCCN1 | inactive
COc1ccc(S(=O)(=O)N2CCOCC2)cc1C(=O)NC1CCCCC1 | inactive
O=C(Nc1ccc(C(F)(F)F)cc1)c1cccc(-n2cnnn2)c1 | inactive
